Peg3 promoter: inhibitors of Peg3 promoter. HeLa PEG-Prom luciferase reporter, luminescence, overnight. inhibition, % at 20 µM. hit rate 1.7% among 360,000;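 active means inhibition of at least 50% at 20 µM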
KKLEB tox: reduces viability of KKLEB cystic fibrosis airway cells. KKLEB CF airway cells viability, ATPlite luminescence, overnight; active compounds read low; cells stimulated with P. aeruginosa culture filtrate. activity change (cytotoxicity), % at 5 µM. hit rate 0.36% among 360,000. AID 602141;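 active means corrected activity change at or below -50% at 5 µM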
Shn3 inh set2: Schnurri-3 reporter inhibition in Clone20 osteoblasts; Clone20 osteoblast Shn3 3'UTR firefly luciferase, 24 h; inhibition, % at 12.5 µM; hit rate 0.52% among 360,000; AID 588674;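 active means mean inhibition of at least 75% with every replicate also reaching 75%; inconclusive means mean inhibition at least 75% but some replicate below; inactive means mean inhibition below 75%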
MITF TRPM1 inh: reduces MITF-dependent TRPM1 promoter luciferase signal; SK-MEL-5 TRPM1 promoter luciferase, 24 h; inhibition, % at 12.5 µM; hit rate 0.83% among 330,000;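 active means mean inhibition across replicates of 60% or more, whatever share of single replicates reaches that level; inconclusive means some that reach 60%, reason not given; inactive means mean inhibition across replicates below 60%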
LMP1 NFkB inh: inhibitors of Epstein-Barr LMP1-induced NF-kappaB reporter | AID 504558 | inhibition, % at 12.5 µM | LMP1-induced NF-kappaB luciferase reporter cells, luminescence | hit rate 0.69% among 350,000; in the data active means inhibition above about 41%; inconclusive means no clear call, values can overlap the other calls
CF NFkB inh: blocks PAF-induced NF-kB reporter in cystic fibrosis cells | KKLEB NF-kB-GFP reporter, GFP fluorescence overnight | inhibition, % at 5 µM | hit rate 0.86% among 360,000 | AID 588850;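 active means at least 50% inhibition at 5 µM, scaled per plate between neutral and stimulator controls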;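 further: PAF is a Pseudomonas aeruginosa culture filtrate used as stimulus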
Hits are given with their value. A selection: hits, their analogues and other compounds. The true share with any hit is near 2.9%.

How did CC1CCCN(CCCNC(=O)c2cc3c(Cl)nc4ccccc4c3s2)C1 (stereo not drawn) do in these assays?
Peg3 promoter: 91.9; KKLEB tox: inactive; Shn3 inh set2: inactive; MITF TRPM1 inh: inactive; LMP1 NFkB inh: inactive; CF NFkB inh: inactive

Results for CCn1nnc(NC(=O)c2ccc([N+](=O)[O-])o2)n1 ?
Peg3 promoter: inactive; KKLEB tox: inactive; Shn3 inh set2: inactive; MITF TRPM1 inh: inactive; LMP1 NFkB inh: inactive; CF NFkB inh: 68

What do the screens show for `COc1ccc2[nH]c3c(C)c4ccncc4c(C)c3c2c1`?
Peg3 promoter: 106.5; KKLEB tox: inactive; Shn3 inh set2: inactive; MITF TRPM1 inh: 95.3; LMP1 NFkB inh: inactive; CF NFkB inh: 78.3

How did CC(CCC(=O)NN)C1CCC2C3CCC4CC(O)CCC4(C)C3CCC12C (stereo not drawn) do in these assays?
Peg3 promoter: inactive; KKLEB tox: inactive; Shn3 inh set2: inactive; MITF TRPM1 inh: inactive; LMP1 NFkB inh: inactive; CF NFkB inh: inactive

How did OC(CNCCc1ccc(C(F)(F)F)cc1)COc1cccc2ccccc12 (stereo not drawn) do in these assays?
Peg3 promoter: 90; KKLEB tox: inactive; Shn3 inh set2: inactive; MITF TRPM1 inh: inactive; LMP1 NFkB inh: inactive; CF NFkB inh: inactive

Results for N#CCCn1cc(C(=O)Nc2ccccn2)c(-c2ccccc2)n1 ?
Peg3 promoter: inactive; KKLEB tox: inactive; Shn3 inh set2: inactive; MITF TRPM1 inh: inactive; LMP1 NFkB inh: 69.2; CF NFkB inh: inactive

How did Cc1cc(C)cc(C(O)c2ncc(-c3cccc(F)c3)[nH]2)c1 (stereo not drawn) do in these assays?
Peg3 promoter: inactive; KKLEB tox: inactive; Shn3 inh set2: inactive; CF NFkB inh: inactive

What do the screens show for `Cc1cccn2c(=O)c3cc(S(=O)(=O)c4ccccc4)c(=N)n(Cc4ccco4)c3nc12`?
Peg3 promoter: inactive; KKLEB tox: inactive; Shn3 inh set2: inactive; MITF TRPM1 inh: inactive; LMP1 NFkB inh: inactive; CF NFkB inh: inactive

What do the screens show for `C=C/C(C)=C/CC1C(=C)CCC2C(C)(C(=O)O)CCCC12C` (stereo not drawn)?
Peg3 promoter: inactive; KKLEB tox: inactive; Shn3 inh set2: inactive; MITF TRPM1 inh: inactive; LMP1 NFkB inh: inactive; CF NFkB inh: inactive

How did Cc1ccc2nc3n(c(=O)c2c1)-c1ncccc1C(=O)NC3Cc1ccc(O)cc1 (stereo not drawn) do in these assays?
Peg3 promoter: inactive; KKLEB tox: inactive; Shn3 inh set2: inactive; LMP1 NFkB inh: inactive; CF NFkB inh: inactive

How did CN(C)CCCN(C(=O)c1cc2cc([N+](=O)[O-])ccc2s1)c1nc2cc3c(cc2s1)OCCO3 do in these assays?
Peg3 promoter: 100.5; KKLEB tox: -93.7; Shn3 inh set2: inactive; MITF TRPM1 inh: 87.3; LMP1 NFkB inh: inactive; CF NFkB inh: 80.5

What do the screens show for `CCCOc1ccc(/C=N/Nc2cc(N3CCOCC3)ncn2)c(O)c1`?
Peg3 promoter: inactive; KKLEB tox: inactive; Shn3 inh set2: 90; MITF TRPM1 inh: inactive; LMP1 NFkB inh: inactive; CF NFkB inh: 54

How did OCC[C@@H]1C[C@H](O)[C@@H](O)[C@@]2(OCc3ccc4ccccc4c32)O1 do in these assays?
Peg3 promoter: inactive; KKLEB tox: inactive; Shn3 inh set2: inactive; CF NFkB inh: inactive

What do the screens show for `Nc1nc(SCc2ccccc2)cc(SCc2ccccc2)n1`?
Peg3 promoter: inactive; KKLEB tox: inactive; Shn3 inh set2: inactive; MITF TRPM1 inh: inactive; LMP1 NFkB inh: inactive; CF NFkB inh: inactive

What do the screens show for `COCc1c(C(=O)Nc2cccc(S(=O)(=O)N3CCCCC3)c2)oc2ccccc12`?
Peg3 promoter: inactive; KKLEB tox: inactive; Shn3 inh set2: 85.6; MITF TRPM1 inh: inactive; LMP1 NFkB inh: inactive; CF NFkB inh: inactive

Results for CCOc1cc(N2CCOCC2)c(OCC)cc1NC(=O)CN1C(=O)NC(CC)(c2ccc(F)cc2)C1=O (stereo not drawn) ?
Peg3 promoter: inactive; KKLEB tox: inactive; Shn3 inh set2: inactive; MITF TRPM1 inh: inactive; LMP1 NFkB inh: inactive; CF NFkB inh: inactive

Results for Cc1cc2c(cc1C)CSC(c1c(O)ccc3ccccc13)SC2 ?
Peg3 promoter: 62; KKLEB tox: inactive; Shn3 inh set2: inactive; MITF TRPM1 inh: inactive; LMP1 NFkB inh: inactive; CF NFkB inh: inactive

Results for C#CC(C)OCC1CNC(=S)O1 (stereo not drawn) ?
Peg3 promoter: inactive; KKLEB tox: inactive; Shn3 inh set2: inactive; LMP1 NFkB inh: inactive; CF NFkB inh: inactive

Results for COc1ccc(CCNCC(O)COc2cccc(Br)c2)cc1 (stereo not drawn) ?
Peg3 promoter: 74; KKLEB tox: inactive; Shn3 inh set2: inactive; MITF TRPM1 inh: inactive; LMP1 NFkB inh: inactive; CF NFkB inh: inactive

Results for CCOC(=O)Cc1ccc(Nc2nc(NCc3cccs3)nc3ccsc23)cc1 ?
Peg3 promoter: inactive; KKLEB tox: inactive; Shn3 inh set2: inactive; CF NFkB inh: inactive

How did COc1ccccc1N1CCN(c2ncnc3c2oc2ccccc23)CC1 do in these assays?
Peg3 promoter: 57; KKLEB tox: inactive; Shn3 inh set2: inactive; MITF TRPM1 inh: inactive; LMP1 NFkB inh: inactive; CF NFkB inh: inactive

How did COc1cccc(-c2cccc(NC(=O)C3CCN(Cc4cccc(C)n4)CC3)c2)c1 do in these assays?
Peg3 promoter: inactive; KKLEB tox: inactive; Shn3 inh set2: inactive; MITF TRPM1 inh: inactive; LMP1 NFkB inh: inactive; CF NFkB inh: inactive

Results for O=C1c2[nH]nc(-c3ccccc3O)c2C(c2cccc(Cl)c2)N1Cc1ccco1 (stereo not drawn) ?
Peg3 promoter: 60; KKLEB tox: inactive; Shn3 inh set2: inactive; MITF TRPM1 inh: inactive; LMP1 NFkB inh: inactive; CF NFkB inh: inactive

How did O=C(NC(NC(=S)Nc1cccc(C(=O)O)c1)C(Cl)(Cl)Cl)OCc1ccccc1 (stereo not drawn) do in these assays?
Peg3 promoter: inactive; KKLEB tox: inactive; Shn3 inh set2: inactive; MITF TRPM1 inh: inactive; LMP1 NFkB inh: inactive; CF NFkB inh: inactive

What do the screens show for `CCC(C)N(CCNC(=O)c1ccc2c(c1)NC(=O)c1ccccc1S2)C1CCCCC1` (stereo not drawn)?
Peg3 promoter: 76.0; KKLEB tox: inactive; Shn3 inh set2: inactive; MITF TRPM1 inh: inactive; LMP1 NFkB inh: inactive; CF NFkB inh: inactive

How did CCOc1ccc(N/C=C/C(=O)c2ccccc2)c([N+](=O)[O-])c1 do in these assays?
Peg3 promoter: inactive; KKLEB tox: -58; Shn3 inh set2: inactive; MITF TRPM1 inh: inactive; LMP1 NFkB inh: inactive; CF NFkB inh: inactive

What do the screens show for `CCOC(=O)N1CCN(S(=O)(=O)c2ccc(C(=O)Nc3nc4c(s3)CC(C)CC4)cc2)CC1` (stereo not drawn)?
Peg3 promoter: inactive; KKLEB tox: -62; Shn3 inh set2: inactive; MITF TRPM1 inh: inactive; LMP1 NFkB inh: inactive; CF NFkB inh: inactive

How did Cc1cc(C(=O)OCC(=O)NC(C)c2ccc(F)cc2)c(C)o1 (stereo not drawn) do in these assays?
Peg3 promoter: inactive; KKLEB tox: inactive; Shn3 inh set2: inactive; MITF TRPM1 inh: inactive; LMP1 NFkB inh: inactive; CF NFkB inh: inactive

How did O=S(=O)(Nc1ccc(-c2ccc3nncn3n2)cc1)c1ccccc1F do in these assays?
Peg3 promoter: 51; KKLEB tox: inactive; Shn3 inh set2: inactive; MITF TRPM1 inh: inactive; LMP1 NFkB inh: inactive; CF NFkB inh: inactive

Results for C/C(=N/NC(=O)c1ccc2nc[nH]c2c1)c1cccs1 ?
Peg3 promoter: inactive; KKLEB tox: inactive; Shn3 inh set2: inactive; MITF TRPM1 inh: inactive; LMP1 NFkB inh: 52; CF NFkB inh: inactive

What do the screens show for `COc1ccc2nc(N=NC3=C(O)CC(C)(C)CC3=O)sc2c1`?
Peg3 promoter: inactive; KKLEB tox: inactive; Shn3 inh set2: inactive; MITF TRPM1 inh: 64; LMP1 NFkB inh: inactive; CF NFkB inh: inactive
